Activity calls are given as the source filed them. Rule for the calls: active = hit-call score of the fitted dose curve at least 0.9, where 1 is the maximum; inactive = score below 0.9.
Key:
Settings in all cases: mRNA level, 48 h; actives raise or lower the signal
[1] = read-out: Glutathione S-Transferase (GSTA2), GSTA2 (gene 2939); experiment: LTEA_HepaRG_GSTA2: Life Technologies and Expression Analysis (LTEA) Assay for Glutathione S-Transferase (GSTA2) using HepaRG (AID 2283497)
How it was run: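 Human HepaRG cells, plated 48 h, then exposed in serum-free induction medium for 48 h to eight half-log concentrations up to 100 uM in 0.5% DMSO, duplicate. GSTA2 mRNA by qRT-PCR, normalized to ACTB/GAPDH/POLR2A; bidirectional fit versus DMSO.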

[2] = read-out: Glutamate-cysteine ligase catalytic (GCLC), GCLC (gene 2729); experiment: LTEA_HepaRG_GCLC: Life Technologies and Expression Analysis (LTEA) Assay for Glutamate-cysteine ligase catalytic (GCLC) using HepaRG (AID 2283498)
How it was run: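 Differentiated human HepaRG cells, plated 48 h then switched to serum-free induction medium, were exposed in duplicate for 48 h to 8 half-log concentrations topping at 100 uM in 0.5% DMSO. GCLC mRNA was quantified by qRT-PCR against ACTB, GAPDH and POLR2A.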

[3] = read-out: growth arrest and DNA damage 45 (GADD45G), GADD45G (gene 10912); experiment: LTEA_HepaRG_GADD45G: Life Technologies and Expression Analysis (LTEA) Assay for growth arrest and DNA damage 45 (GADD45G) using HepaRG (AID 2283499)
How it was run: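 Concentration-response in HepaRG: 48 h dosing, 0.5% DMSO, highest level 100 uM. GADD45G expression by qRT-PCR, normalised to endogenous controls; bidirectional fit to DMSO.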

[4] = read-out: Glutamate-cysteine ligase regulatory (GCLM), GCLM (gene 2730); experiment: LTEA_HepaRG_GCLM: Life Technologies and Expression Analysis (LTEA) Assay for Glutamate-cysteine ligase regulatory (GCLM) using HepaRG (AID 2283500)
How it was run: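 Human liver HepaRG cultures receive test chemicals for 48 hours at up to 100 uM in 0.5% DMSO. GCLM expression is measured by qRT-PCR and analysed for increases or decreases against vehicle.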

[5] = read-out: Glutathione S-transferase M3 (GSTM3), GSTM3 (gene 2947); experiment: LTEA_HepaRG_GSTM3: Life Technologies and Expression Analysis (LTEA) Assay for Glutathione S-transferase M3 (GSTM3) using HepaRG (AID 2283501)
How it was run: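 Expression of GSTM3 is determined by qRT-PCR in human liver HepaRG cells treated 48 h with an 8-point half-log range from 100 uM in 0.5% DMSO.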

[6] = read-out: Heat shock 70 kDa protein 1 (HSPA1A), gene 3303; experiment: LTEA_HepaRG_HSPA1A: Life Technologies and Expression Analysis (LTEA) Assay for Heat shock 70 kDa protein 1 (HSPA1A) using HepaRG (AID 2283502)
How it was run: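 HSPA1A induction in human HepaRG liver cells is measured after 48 h of chemical treatment (100 uM maximum, 0.5% DMSO vehicle). Expression comes from qRT-PCR normalized to endogenous controls.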

[7] = read-out: Hypoxia-inducible factor 1-alpha (Homo sapiens) (UniProt Q16665); experiment: LTEA_HepaRG_HIF1A: Life Technologies and Expression Analysis (LTEA) Assay for Hypoxia-inducible factor 1 (HIF1A) Trancription factor using HepaRG (AID 2283503)
How it was run: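 HepaRG, 48 h exposure, 8-pt half-log series from 100 uM, 0.5% DMSO vehicle, duplicates. Readout: HIF1A transcript by qRT-PCR (Fluidigm array), housekeeping-normalised. Bidirectional curve fit vs DMSO baseline.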

[8] = read-out: 3-Hydroxy-3-Methylglutaryl-CoA Synthase 2 (HMGCS2), HMGCS2 (gene 3158); experiment: LTEA_HepaRG_HMGCS2: Life Technologies and Expression Analysis (LTEA) Assay for 3-Hydroxy-3-Methylglutaryl-CoA Synthase 2 (HMGCS2) using HepaRG (AID 2283504)
How it was run: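 This steatosis marker was read as HMGCS2 mRNA change in HepaRG cells treated 48 h with up to 100 uM chemical. Normalisation used housekeeping genes; activity in either direction was fitted relative to 0.5% DMSO vehicle.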

[9] = read-out: Insulin Like Growth Factor 1 (IGF1), IGF1 (gene 3479); experiment: LTEA_HepaRG_IGF1: Life Technologies and Expression Analysis (LTEA) Assay for Insulin Like Growth Factor 1 (IGF1) using HepaRG (AID 2283506)
How it was run: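 Using human HepaRG liver cells, IGF1 transcript induction or suppression is measured 48 h after dosing across eight concentrations capped at 100 uM. Values derive from bidirectional concentration-response fitting with DMSO as baseline.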

[10] = read-out: Intercellular Adhesion Molecule 1 (ICAM1), ICAM1 (gene 3383); experiment: LTEA_HepaRG_ICAM1: Life Technologies and Expression Analysis (LTEA) Assay for Intercellular Adhesion Molecule 1 (ICAM1) using HepaRG (AID 2283507)
How it was run: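 Using the human liver line HepaRG, compounds are tested in duplicate over 48 h at concentrations up to 100 uM. Expression is determined by TaqMan qRT-PCR, normalized to endogenous controls, and analysed relative to 0.5% DMSO vehicle.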

[11] = read-out: Insulin-like growth factor-binding protein 1 (IGFBP1), IGFBP1 (gene 3484); experiment: LTEA_HepaRG_IGFBP1: Life Technologies and Expression Analysis (LTEA) Assay for Insulin-like growth factor-binding protein 1 (IGFBP1) using HepaRG (AID 2283508)
How it was run: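 HepaRG, 48 h, 8 conc. (max 100 uM, half-log), duplicates, 0.5% DMSO. Readout: TaqMan qRT-PCR, ACTB/GAPDH/POLR2A normalisation. Fit: bidirectional vs DMSO.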

[12] = read-out: Interleukin 6 (IL6), IL6 (gene 3569); experiment: LTEA_HepaRG_IL6: Life Technologies and Expression Analysis (LTEA) Assay for Interleukin 6 (IL6) using HepaRG (AID 2283509)
How it was run: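 Differentiated human HepaRG cells, plated 48 h then switched to serum-free induction medium, were exposed in duplicate for 48 h to eight half-log concentrations up to 100 uM in 0.5% DMSO. IL6 mRNA measured by qRT-PCR, normalized to ACTB/GAPDH/POLR2A.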

[13] = read-out: Interleukin 6 Receptor (IL6R), IL6R (gene 3570); experiment: LTEA_HepaRG_IL6R: Life Technologies and Expression Analysis (LTEA) Assay for Interleukin 6 Receptor (IL6R) using HepaRG (AID 2283510);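 for AC50: TaqMan qRT-PCR signal normalized to ACTB GAPDH and POLR2A housekeeping genes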
How it was run: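 Concentration-response in human liver HepaRG cells: eight concentrations from 100 uM downward by half-logs, 48 h exposure, 0.5% DMSO vehicle. IL6R mRNA change measured by qRT-PCR and fitted in both directions relative to vehicle.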

[14] = read-out: Potassium channel subfamily K member 1 (KCNK1), KCNK1 (gene 3775); experiment: LTEA_HepaRG_KCNK1: Life Technologies and Expression Analysis (LTEA) Assay for Potassium channel subfamily K member 1 (KCNK1) using HepaRG (AID 2283511)
How it was run: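 Differentiated human HepaRG cells in serum-free induction medium were exposed in duplicate for 48 h to 8 half-log concentrations up to 100 uM in 0.5% DMSO. KCNK1 mRNA was measured by TaqMan qRT-PCR, normalized to ACTB, GAPDH and POLR2A, and fitted bidirectionally versus DMSO.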

[15] = read-out: Keratin 19 (KRT19), KRT19 (gene 3880); experiment: LTEA_HepaRG_KRT19: Life Technologies and Expression Analysis (LTEA) Assay for Keratin 19 (KRT19) using HepaRG (AID 2283512)
How it was run: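 Readout is qRT-PCR of KRT19 mRNA, normalized to ACTB, GAPDH and POLR2A, from HepaRG cells treated 48 h with eight-point half-log dilutions topping at 100 uM. Activity in either direction is scored relative to 0.5% DMSO vehicle.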

[16] = read-out: JUN Transcription Factor, JUN (gene 3725); experiment: LTEA_HepaRG_JUN: Life Technologies and Expression Analysis (LTEA) Assay for JUN Transcription Factor using HepaRG (AID 2283513)
How it was run: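 Human HepaRG liver cells receive test chemicals in 0.5% DMSO for 48 h across an eight-point range topping at 100 uM. Expression changes in JUN are scored in both directions against the DMSO vehicle.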

[17] = read-out: Lipase C (LIPC), LIPC (gene 3990); experiment: LTEA_HepaRG_LIPC: Life Technologies and Expression Analysis (LTEA) Assay for Lipase C (LIPC) using HepaRG (AID 2283514)
How it was run: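 Differentiated human HepaRG cells in serum-free induction medium were exposed in duplicate for 48 h to eight concentrations (top 100 uM, half-log steps, 0.5% DMSO). LIPC mRNA was quantified by TaqMan qRT-PCR, normalized to ACTB, GAPDH and POLR2A, with bidirectional fitting versus DMSO.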

[18] = read-out: Lipoprotein lipase (LPL), LPL (gene 4023); experiment: LTEA_HepaRG_LPL: Life Technologies and Expression Analysis (LTEA) Assay for Lipoprotein lipase (LPL) using HepaRG (AID 2283515)
How it was run: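 Differentiated human HepaRG cells in serum-free induction medium were exposed in duplicate for 48 h to eight half-log concentrations (top 100 uM) in 0.5% DMSO. LPL mRNA was quantified by TaqMan qRT-PCR, normalized to ACTB, GAPDH and POLR2A.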

[19] = read-out: MicroRNA 122 (MIR122), gene 406906; experiment: LTEA_HepaRG_MIR122: Life Technologies and Expression Analysis (LTEA) Assay for MicroRNA 122 (MIR122) using HepaRG (AID 2283516); note: the transcript read is the microRNA miR-122
How it was run: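 HepaRG, 48 h exposure, 8-pt half-log from 100 uM, 0.5% DMSO; TaqMan qRT-PCR; bidirectional fit vs DMSO.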

HGF (gene 3082) = experiment: LTEA_HepaRG_HGF: Life Technologies and Expression Analysis (LTEA) Assay for Hepatocyte Growth Facto (HGF) using HepaRG (AID 2283505)
How it was run: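 Using HepaRG monolayers kept in 0.5% DMSO, chemicals were tested in duplicate over eight half-log concentrations from 100 uM for 48 h. Endpoint: HGF mRNA change relative to DMSO, normalized to ACTB/GAPDH/POLR2A.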

Measured: AC50

Sequence of Hypoxia-inducible factor 1-alpha (Homo sapiens) (Q16665 whole entry, looked up): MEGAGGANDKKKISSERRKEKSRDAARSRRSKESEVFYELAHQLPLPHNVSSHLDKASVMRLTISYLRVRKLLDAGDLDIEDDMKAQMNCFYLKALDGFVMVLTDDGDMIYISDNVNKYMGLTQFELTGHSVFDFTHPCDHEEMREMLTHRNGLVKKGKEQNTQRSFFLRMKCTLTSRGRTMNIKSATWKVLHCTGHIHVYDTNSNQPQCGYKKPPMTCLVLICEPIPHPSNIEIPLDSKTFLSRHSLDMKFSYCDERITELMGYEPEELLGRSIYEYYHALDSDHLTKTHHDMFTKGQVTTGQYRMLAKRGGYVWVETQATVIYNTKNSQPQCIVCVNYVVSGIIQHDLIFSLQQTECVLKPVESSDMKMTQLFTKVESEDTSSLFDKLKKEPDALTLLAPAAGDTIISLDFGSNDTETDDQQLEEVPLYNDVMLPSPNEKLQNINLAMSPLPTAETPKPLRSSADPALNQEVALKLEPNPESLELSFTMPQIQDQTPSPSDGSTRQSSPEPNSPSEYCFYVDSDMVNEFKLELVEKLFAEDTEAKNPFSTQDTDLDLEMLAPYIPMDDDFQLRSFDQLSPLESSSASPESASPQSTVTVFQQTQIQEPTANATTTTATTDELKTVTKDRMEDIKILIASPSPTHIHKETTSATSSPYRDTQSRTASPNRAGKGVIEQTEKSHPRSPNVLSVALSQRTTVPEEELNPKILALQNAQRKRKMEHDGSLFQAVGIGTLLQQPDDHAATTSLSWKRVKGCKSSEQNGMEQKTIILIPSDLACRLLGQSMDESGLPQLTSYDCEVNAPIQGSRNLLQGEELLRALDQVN

CC(=O)OC/C=C(\C)CCC=C(C)C
inactive: [1] | [2] | [3] | [4] | [5] | [6] | [7] | [8] | [9] | [10] | [11] | [12] | [13] | [14] | [15] | [16] | [17] | [18]

Cc1ccc(C(C)C)c(O)c1
inactive: [1] | [2] | [3] | [4] | [5] | [6] | [7] | [8] | [9] | [10] | [11] | [12] | [13] | [14] | [15] | [16] | [17] | [18] | [19]

CCCCCCCCCCCCCCCC
inactive: [1] | [2] | [3] | [4] | [5] | [6] | [7] | [8] | HGF (gene 3082) | [9] | [10] | [11] | [12] | [13] | [14] | [15] | [16] | [17] | [18]

Nc1nc(N)c2nc(CNc3ccc(C(=O)N[C@@H](CCC(=O)O)C(=O)O)cc3)cnc2n1
active: [1] 0.12 µM | [11] 0.0937 µM
inactive: [2] | [3] | [4] | [5] | [6] | [8] | HGF (gene 3082) | [9] | [10] | [12] | [13] | [14] | [15] | [16] | [17] | [18]

Cc1cccc(Nc2cc(Cl)nc(SCC(=O)O)n2)c1C
active: [8] 6.99 µM
inactive: [1] | [2] | [3] | [4] | [5] | [6] | HGF (gene 3082) | [9] | [10] | [11] | [12] | [13] | [14] | [15] | [16] | [17] | [18] | [19]

O=c1[nH]cc(F)c(=O)[nH]1
active: [1] 78 µM | [8] 51 µM | [13] 51 µM | [17] 80.6 µM | [18] 34.5 µM
inactive: [2] | [3] | [4] | [5] | [6] | HGF (gene 3082) | [9] | [10] | [11] | [12] | [14] | [15] | [16] | [19]

CC1(C)CC(N=C=O)CC(C)(CN=C=O)C1 (configuration not stated)
inactive: [1] | [2] | [3] | [4] | [5] | [6] | [7] | [8] | HGF (gene 3082) | [9] | [10] | [11] | [12] | [13] | [14] | [15] | [16] | [17] | [18] | [19]
